Our source for the Potency values is PubChem BioAssay (NCATS).

Records with an inconclusive call do not appear. A call without a number means that no potency is given here. Active and inactive are the calls of the source. The call rests on the fitted dose curve; in most records, active means well fitted inhibition curve with a large enough effect; inconclusive means small, poorly fitted or top-dose-only effect; inactive means flat fitted curve, though single readings scatter.

Sequence of Calcium and integrin-binding protein 1 (Homo sapiens) (Q99828 whole entry, looked up): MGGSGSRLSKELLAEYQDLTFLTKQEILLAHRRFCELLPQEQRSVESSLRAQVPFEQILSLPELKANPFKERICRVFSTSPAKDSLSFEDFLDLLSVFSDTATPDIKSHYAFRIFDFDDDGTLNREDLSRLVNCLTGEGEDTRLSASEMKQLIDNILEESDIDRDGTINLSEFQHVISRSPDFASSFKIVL

The test deals with Calcium and integrin-binding protein 1 (Homo sapiens) (UniProt Q99828). In words: Primary qHTS for Identification of Calcium Integrin Binding Protein 1 (CIB1) Competitor (AID 1508620).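 Further: GST tagged CIB1 binding a fluorescein labelled alphaIIb integrin peptide tracer; top concentration of the series differs between compounds.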 The following applies: CIB1-GST / FITC-alphaIIb peptide fluorescence polarization; series mostly up to 114 µM. The essentials:
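CIB1-GST (1 uM final) and compound incubated 15 min at room temperature before adding FITC-alphaIIb peptide tracer (100 nM final). Competition for binding read by fluorescence polarization (ex 480, em 540) after another 15 min at room temperature.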
For orientation: qHTS replaces the single test concentration by a dilution series.
`CC1OC(OCC2OC(OC3CCC4(C)C(CCC5(C)C4CC=C4C6CC(C)(C)CCC6(C(=O)OC6OC(CO)C(O)C(O)C6O)CCC45C)C3(C)CO)C(O)C(O)C2O)C(O)C(O)C1O` (centres undefined): the Potency entry was “inactive”. For `CC(=O)OC1CC2(C)C3=CCC4(C)C5C(O)C(O)C(C(C)C)C5(C)CCC4(C)C3CCC2C(C)(C)C1OC1OC(CO)C(O)C(O)C1O` (centres undefined) the value was “inactive”. Turning to `O=S(=O)(Nc1ccccn1)c1ccc(N=Cc2c(O)[nH]c3ccc4ncsc4c23)cc1`, the Potency entry is “inactive”.

`O=C(CC1C(=O)Nc2ccccc21)OC[C@H]1O[C@@H](OCCc2ccc(O)cc2)[C@H](O)[C@@H](O)[C@@H]1O` (some centres undefined): the Potency entry is “inactive”. Next, `C=C1CC[C@@H]2[C@](C)(CO[C@@H]3O[C@H](CO)[C@@H](O)[C@H](O)[C@H]3O)[C@H](O)CC[C@@]2(C)[C@@H]1C/C=C1/C(=O)OC[C@H]1O`: “inactive”; `NC(=O)[C@H](O[C@@H]1O[C@H](CO)[C@@H](O)[C@H](O)[C@H]1O)c1ccccc1`: “inactive”. `O=C(Nc1ccc(-c2ccncc2)cc1)N[C@H](CO)c1ccccc1`: the Potency entry is “inactive”. Next, `COC(=O)C1=COC(OC2OC(CO)C(O)C(O)C2O)C2C1C=CC2(O)CO` (centres undefined): “inactive”; `Cc1c[nH]c2nccc(Oc3c(F)cc(Nc4cc(Cl)nc(N)n4)cc3F)c12`: “inactive”. Next, `c1cc(OCCCN2CCCCC2)ccc1CN1CCCCC1`: “inactive”.

For `COc1ccc(-c2ccc(-c3cn(C(=O)N4CCCCC4c4ccccc4)nn3)cc2)cc1` (centres undefined), the Potency result was “inactive”. Turning to `CC1(c2nc3c(C(N)=O)cccc3[nH]2)CCCN1` (centres undefined), the Potency entry was “inactive”. Next, `COc1ccc(CC2C(=O)NC(C)C(=O)N(C)C3Cc4ccc(cc4)Oc4cc(ccc4OC4OC(CO)C(O)C(O)C4O)CC(C(=O)NC(C)C(=O)NC(C)C(=O)N2C)N(C)C3=O)cc1` (centres undefined): “inactive”.

`CC1=C2C(O)C(=O)OC(c3ccoc3)C2(C)CCC1O` (centres undefined): the Potency result is “inactive”. Next, `COc1c2c(c(C)c3c1C(=O)OC3)OC1(C)CC(O)C(C(C)(C)O)C(C)(CCC(=O)O)C1C2` (centres undefined): “inactive”.

Consider `Cc1cc(C)c2c(N)c(C(=O)NCc3ccc(Cl)cc3)sc2n1`, for which the Potency entry was “inactive”. Next, `C=C(C)C(=O)OC1C(OC(C)=O)/C(C=O)=C\CC/C(CO)=C/C2OC(=O)C(=C)C21` (centres undefined): “inactive”. As for `CC1(C)CC[C@]2(C(=O)O[C@@H]3O[C@H](CO)[C@@H](O)[C@H](O)[C@H]3O)CC[C@]3(C)C(=CCC4[C@@]5(C)CC[C@H](O[C@@H]6O[C@H](C(=O)O)[C@@H](O)[C@H](O[C@@H]7O[C@H](CO)[C@H](O)[C@H](O)[C@H]7O)[C@H]6O)C(C)(C)C5CC[C@]43C)C2C1` (some centres undefined), the Potency result was “inactive”. Next, `CCOC(=O)c1cc(C#N)c(N2CCC(C(=O)NS(=O)(=O)Cc3ccccc3)CC2)nc1C`: “inactive”; `Cc1nc(NC(=O)N2CCCC2C(N)=O)sc1-c1csc(C(C)(C)C)n1` (centres undefined): “inactive”. For `C/C(=C\CCC1(C)C2CCC(C2)C1(C)O)C(=O)O` (centres undefined) the value was “inactive”; for `CC1=CC(=O)CC(C)(C)[C@H]1/C=C/C(CO)O[C@@H]1O[C@H](CO)[C@@H](O)[C@H](O)[C@H]1O` (some centres undefined), “inactive”. For `COc1cc2oc(-c3ccc(O)cc3O)cc2c(OC)c1CC=C(C)C` the value was “inactive”; for `C[C@@H]1O[C@@H](O[C@H]2[C@@H]3C=CO[C@@H](O[C@@H]4O[C@H](CO)[C@@H](O)[C@H](O)[C@H]4O)[C@@H]3[C@@]3(CO)O[C@@H]23)[C@H](OC(=O)/C=C/c2ccccc2)[C@H](O)[C@H]1O`, “inactive”; for `OC/C=C/C=C/[C@H]1Cc2cc(O)cc(O)c2O1`, “inactive”. With `C[C@@]12CC[C@@H]3[C@@](CC[C@H]4[C@@]3(C)CCC[C@@]4(C)C(=O)O)(CC1=O)C2`, the Potency entry is “inactive”. Consider `COc1ccc(C2COc3cc(O)ccc3C2)c(O)c1` (centres undefined), for which the Potency entry was “inactive”. Next, `CC1(C)CC2C(O)c3cocc3CC(C)(O)C2C1` (centres undefined): “inactive”. Take `CCC1C(=O)N(C)c2cnc(Nc3ccc(C(=O)NC4CCC(N5CCN(CC6CC6)CC5)CC4)cc3OC)nc2N1C(C)C` (centres undefined): the Potency entry is “inactive”.
